The supplement of paper PMC13380429

Assays:
[1] = system: Vero E6 infected with SARS-CoV-2; assay: morphology score (similarity to uninfected cells); higher = more like uninfected cells; details: 24 h
[2] = system: Vero E6 infected with SARS-CoV-2; assay: SARS-CoV-2 infection rate relative to infected DMSO; higher = more infection, active = 60 or less; details: 24 h

SMILES | morphology score [1] | SARS-CoV-2 infection rate [2]
Cc1ccc(C(=O)Nc2cccc(C(F)(F)F)c2)cc1Nc1nc(-c2cccnc2)nc2c1cnn2C (10 µM) | -0.0613 | 74% (inactive)
O=C(O)c1c2ccccc2cc2ccccc12 [9-anthracenecarboxylic-acid] (10 µM) | 0.252 | 89.5% (inactive)
COc1cnc(NS(=O)(=O)c2ccc(N)cc2)nc1 [sulfameter] (10 µM) | 0.131 | 111% (inactive)
CCC[C@@H]1CC(=O)N([C@@H](CC)C(N)=O)C1 [Brivaracetam] (10 µM) | 0.0266 | 111% (inactive)
CN[C@@H](C)C(=O)N[C@H](C(=O)N1CCC[C@H]1c1nc(C(=O)c2ccc(F)cc2)cs1)C1CCCCC1 (10 µM) | 0.403 | 87% (inactive)
OC[C@@H](O)[C@H]1O[C@@H]2O[C@H](C(Cl)(Cl)Cl)O[C@@H]2[C@H]1O [chloralose] (10 µM) | 0.162 | 103% (inactive)
CCc1cccc2c3c([nH]c12)C(CC)(CC(=O)O)OCC3 (stereo not drawn) [etodolac] (10 µM) | -0.0116 | 115% (inactive)
Cc1cc(Nc2ncnc3ccc(NC4=NC(C)(C)CO4)cc23)ccc1Oc1ccn2ncnc2c1 [tucatinib] (0.833333 µM) | -0.0894 | 114% (inactive)
Cc1coc2c1C(=O)C(=O)c1c-2ccc2c(C)cccc12 [tanshinone-I] (10 µM) | -0.0142 | 106% (inactive)
CC(C)c1noc(N2CCC(COc3ccc(-c4ccc(S(C)(=O)=O)cc4)nc3)CC2)n1 (10 µM) | -0.0966 | 116% (inactive)
CC(C)c1ccc(NC(=O)c2cccs2)c(-c2nc3ccccc3[nH]c2=O)c1 (10 µM) | 0.23 | 83% (inactive)
CCOc1cc2ncc(C#N)c(Nc3ccc(F)c(Cl)c3)c2cc1NC(=O)/C=C/CN(C)C [pelitinib] (10 µM) | -0.188 | 110% (inactive)
OC[C@H]1O[C@@H](c2ccc(F)c(Cc3cc4ccccc4s3)c2)[C@H](O)[C@@H](O)[C@@H]1O [ipragliflozin-L-proline] (10 µM) | 0.0125 | 110% (inactive)
C#C[C@]1(O)CC[C@H]2[C@@H]3CCc4cc(OC)ccc4[C@H]3CC[C@@]21C [mestranol] (10 µM) | -0.00302 | 110% (inactive)
CCC1(C2=NCCN2)Cc2ccccc2O1 (stereo not drawn) [efaroxan] (10 µM) | 0.165 | 95% (inactive)
C=CC[C@@H]1/C=C(\C)C[C@H](C)C[C@H](OC)[C@H]2O[C@@](O)(C(=O)C(=O)N3CCCC[C@H]3C(=O)O[C@H](/C(C)=C/[C@@H]3CC[C@@H](O)[C@H](OC)C3)[C@H](C)[C@@H](O)CC1=O)[C@H](C)C[C@@H]2OC [tacrolimus] (10 µM) | 0.199 | 93% (inactive)
O=C(O)c1ccc(Nc2ncc3c(n2)-c2ccc(Cl)cc2C(c2c(F)cccc2F)=NC3)cc1 (10 µM) | 0.00168 | 109% (inactive)
CC(=O)[C@]1(N)Cc2c(O)c3c(c(O)c2[C@@H](O[C@H]2C[C@H](O)[C@H](O)CO2)C1)C(=O)c1ccccc1C3=O [amrubicin] (0.833333 µM) | 0.065 | 92.5% (inactive)
CON(C)C(=O)[C@H](O)[C@H](Cc1ccccc1)NC(=O)c1cc2cc(Cl)ccc2[nH]1 (10 µM) | 0.109 | 109% (inactive)
OCc1ccccc1O [salicyl-alcohol] (10 µM) | -0.0183 | 106% (inactive)
NCCC(=O)N[C@@H](Cc1c[nH]cn1)C(=O)O [carnosine] (0.833333 µM) | 0.0964 | 99% (inactive)
Cn1c(NC[C@@H](N)Cc2ccccc2)nc(-c2ccncc2)c(-c2ccc3ccccc3c2)c1=O (10 µM) | 0.653 | 35% (active)
FC(F)(F)C(F)(F)C(F)(F)C(F)(F)C(F)(F)C(F)(F)C(F)(F)C(F)(F)Br [perflubron] (10 µM) | 0.0887 | 102% (inactive)
CCN(c1ccccc1)c1cc(=NC)n(C)c(C)n1 (10 µM) | 0.203 | 94% (inactive)
CC(C)(C)NCC(O)c1cc(Cl)c(N)c(C(F)(F)F)c1 (stereo not drawn) [mabuterol] (10 µM) | -0.0501 | 107% (inactive)
COc1c(-c2ccc3cc(NS(C)(=O)=O)ccc3c2)cc(-n2ccc(=O)[nH]c2=O)cc1C(C)(C)C [dasabuvir] (10 µM) | 0.123 | 106% (inactive)
O=C1Nc2ccc(I)cc2C1=Cc1cc(Br)c(O)c(Br)c1 (10 µM) | 0.384 | 98.5% (inactive)
O=C(c1ccc(OCCN2CCCCC2)cc1)c1c(-c2ccc(O)cc2)sc2cc(O)ccc12 [raloxifene] (0.833333 µM) | 0.0812 | 101% (inactive)
COc1ccc2[nH]cc(C3=CCNCC3)c2c1 (10 µM) | 0.191 | 104% (inactive)
